Hit rate of the full screen: of about 9,900 compounds, about 90 (0.9%) were called active. About 2% were inconclusive and are not listed. For the sample, actives were picked, then their nearest neighbours and some compounds at random. A number with no mark means an inactive call.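 How the source made its calls: active means mean normalized replicate activity at least 50 and at least half of replicates each reaching 50; inconclusive means only one of the two criteria met; inactive means neither criterion met.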
test: reduction of CTGF mRNA in DLD1 cells – DLD1 colon cancer cells, RT-qPCR, single point, primary screen (AID 743449); details: 24 h, at 12.5 µM, stronger effect = higher value;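 further: 0% = neutral control wells and 100% = dasatinib control wells; higher means stronger suppression of CTGF expression like dasatinib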

| SMILES | inhibition |
| --- | --- |
| COc1ccccc1NC(=O)N1CCCCN2[C@@H](CO)[C@H](c3ccc(-c4cccc(C#N)c4)cc3)[C@@H]2C1 | 75% (active) |
| N#C[C@@H]1[C@H](c2ccc(-c3cccc(F)c3)cc2)[C@@H](CO)N1C(=O)CN1CCOCC1 | 0.153% |
| CCCC(=O)N1CC2(C1)CN(CC1CC1)[C@@H](CO)c1[nH]c3cc(OC)ccc3c12 | -16.5% |
| COc1ccccc1C(=O)Nc1ccc2c(c1)C(=O)N(C)C[C@H](OC)[C@@H](C)CN(C(C)=O)[C@@H](C)CO2 | 64.2% (active) |
| CCCN1C[C@@H](C)[C@H](OC)CN(C)C(=O)c2cc(NS(=O)(=O)c3ccccc3)ccc2OC[C@@H]1C | -22.6% |
| CS(=O)(=O)N1CC(=O)N2[C@H](C1)[C@H](c1ccc(C#Cc3ccc(F)cc3)cc1)[C@@H]2CO | -7.23% |
| CNC[C@@H]1OCCCC[C@H](C)Oc2ccc(NS(=O)(=O)c3ccc(F)cc3)cc2C(=O)N([C@@H](C)CO)C[C@H]1C | -4.63% |
| C[C@H]1CN([C@@H](C)CO)C(=O)c2cccc(NC(=O)c3ccc(-c4nccs4)cc3)c2O[C@H]1CN(C)C(=O)Nc1ccc(C(F)(F)F)cc1 | 11.6% |
| CO[C@@H]1CN(C)C(=O)c2ccc(NC(=O)c3nc4ccccc4s3)cc2OC[C@@H](C)N(Cc2cccnc2)C[C@@H]1C | 1.63% |
| O=C(c1cccc(F)c1)N1CCCCN2[C@H](CO)[C@@H](c3ccc(C#CC4(O)CCCC4)cc3)[C@@H]2C1 | -4.53% |
| COc1ccc(NC(=O)N2CCCCN3[C@H](C2)[C@@H](c2ccc(-c4ccccc4F)cc2)[C@@H]3CO)cc1 | -27.6% |
| CC(C)N(C[C@H]1N[C@H](CO)[C@H]1c1ccccc1)S(=O)(=O)c1ccccc1 | -1.38% |
| COc1cccc(NC(=O)C[C@@H]2CC[C@@H]3[C@@H](COc4ccc(NC(=O)C5CC5)cc4C(=O)N3C)O2)c1 | -24.6% |
| CC(C)(C)[S@@](=O)N1Cc2cc(C(=O)NCCN3CCCC3)nc(-c3cccc(-c4ccc(C#N)cc4)c3)c2[C@H]1CCO | -8.4% |
| COc1ccc2c3c(n(C)c2c1)[C@@H](CO)N(Cc1ccncc1)CC31CN(C(=O)C2CCCCC2)C1 | 2.18% |
| Cc1ccc(S(=O)(=O)N2CC[C@@H]3[C@H](CO)Nc4ccc(-c5cccc(C(=O)N(C)C)c5)cc4[C@@H]32)cc1 | -15% |
| C[C@@H]1CN([C@@H](C)CO)C(=O)c2ccccc2-c2ccccc2CO[C@@H]1CN(C)Cc1cccc2c1OCCCO2 | 14.7% |
| CCS(=O)(=O)Nc1ccc2c(c1)C(=O)N(C)[C@H]1CC[C@H](CC(=O)N3CCN(C)CC3)O[C@H]1CO2 | 51.4% (active) |
| CN1C(=O)c2cc(NS(=O)(=O)c3ccccc3F)ccc2OC[C@H]2O[C@H](CC(=O)NC3Cc4ccccc4C3)CC[C@H]21 | -1.53% |
| O=C1N[C@H](Cc2ccccc2)COCc2cnnn2CC[C@@H]1Cc1ccc(-c2ccccc2)cc1 | 10.4% |
| C[C@@H]1CN([C@@H](C)CO)C(=O)c2cccc(NC(=O)c3nc4ccccc4s3)c2O[C@H]1CN(C)C(=O)Nc1ccc2c(c1)OCO2 | 52.6% (active) |

| SMILES | inhibition |
| --- | --- |
| C[C@@H]1CN([C@H](C)CO)C(=O)CCCn2nncc2CO[C@H]1CN(C)C(=O)c1cc(-c2ccccc2)on1 | -10.9% |
| Cc1ccc(S(=O)(=O)Nc2ccc3c(c2)CC(=O)N([C@@H](C)CO)C[C@H](C)[C@@H](CN(C)S(=O)(=O)c2ccccc2)O3)cc1 | -31.9% |
| CO[C@H]1CN(C)C(=O)c2ccc(NC(=O)c3nc4ccccc4s3)cc2OC[C@@H](C)N(Cc2cccnc2)C[C@@H]1C | 1.26% |
| O=C(C[C@H]1C[C@@H]2c3cc(NC(=O)C4CCC4)ccc3O[C@@H]2[C@H](CO)O1)NC1CCCC1 | -3.69% |
| O=C(CC1CC1)N1CC(=O)N2[C@H](CO)[C@@H](c3ccc(/C=C/c4ccccc4)cc3)[C@@H]2C1 | 24.1% |
| COc1cccc(NC(=O)C[C@@H]2CC[C@@H]3[C@H](COc4ccc(NS(=O)(=O)c5cccc(F)c5)cc4C(=O)N3C)O2)c1 | -76.5% |
| COCC(=O)N1CC[C@@H]2[C@@H](CO)Nc3ccc(C#Cc4ccc(F)cc4)cc3[C@@H]21 | 12.9% |
| O=C(C1CCOCC1)N1CC[C@@H]2[C@@H](CO)Nc3ccc(-c4cccc(F)c4)cc3[C@@H]21 | -12.5% |
| O=C(Nc1ccc2c(c1)[C@H]1C[C@@H](CC(=O)N3CCc4ccccc4C3)O[C@@H](CO)[C@H]1O2)c1ccc2c(c1)OCO2 | 61.8% (active) |
| CCC(=O)N1CC2(C1)[C@H](c1ccc(-c3ccc(F)cc3)cc1)[C@H](CO)N2C(C)=O | 5.26% |
| CCNC(=O)c1cc2c(c(-c3cccc(-c4cncnc4)c3)n1)[C@H](CCO)N(C(C)=O)C2 | -8.43% |
| O=C([C@@H]1[C@@H](CO)[C@@H]2Cn3c(ccc(-c4ccc(F)cc4)c3=O)[C@@H]2N1Cc1cocn1)N1CCCCC1 | -1.91% |
| C/C=C/c1ccc([C@@H]2[C@@H](CO)N(CC3CCCC3)C23CN(S(=O)(=O)CC)C3)cc1 | -26.7% |
| COc1ccc(S(=O)(=O)Nc2ccc3c(c2)C(=O)N([C@H](C)CO)C[C@H](C)[C@@H](CN(C)C(=O)Nc2c(C)noc2C)OCCCC[C@H](C)O3)cc1 | -7.64% |
| C[C@@H]1CN([C@H](C)CO)C(=O)CCCn2nncc2CO[C@H]1CN(C)Cc1cccc(C(F)(F)F)c1 | 20.5% |
| COCC#Cc1ccc([C@H]2[C@@H](CO)N3CCCCN(Cc4cccnc4)C[C@H]23)cc1 | -7.41% |
| COc1cccc(S(=O)(=O)N[C@H]2CC[C@@H](CC(=O)NC3Cc4ccccc4C3)O[C@H]2CO)c1 | 0.76% |
| C[C@@H]1CN([C@H](C)CO)C(=O)CCCn2nncc2CO[C@@H]1CN(C)C(=O)c1cc(-c2ccccc2)on1 | 66% (active) |
| O=C([C@H]1[C@H](CO)[C@H]2Cn3c(ccc(-c4ccc(F)cc4)c3=O)[C@H]2N1Cc1cocn1)N1CCCCC1 | 53.6% (active) |
| CO[C@H]1CC[C@H]2CCOc3c(C#N)cccc3C(=O)N(C)C[C@@H](OC)[C@@H](C)C(=O)N(C)C[C@H]1O2 | -18.4% |
| O=C(Nc1ccc(C(F)(F)F)cc1)Nc1ccc2c(c1)[C@@H]1C[C@H](CC(=O)N3CCc4ccccc4C3)O[C@@H](CO)[C@@H]1O2 | -25% |

| SMILES | inhibition |
| --- | --- |
| CO[C@@H]1CN(C)C(=O)c2ccc(NS(=O)(=O)c3ccc(C)cc3)cc2OC[C@H](C)N(C)C[C@@H]1C | -16.4% |
| CCCC(=O)Nc1ccc2c(c1)C(=O)N(C)C[C@H](OC)[C@@H](C)CN(Cc1ccc(F)cc1)[C@H](C)CO2 | -14.1% |
| CC(C)(C)[S@](=O)N1Cc2cc(C(=O)NCc3ccccn3)nc(-c3cccc(-c4ccccc4F)c3)c2[C@@H]1CCO | 53% (active) |
| CS(=O)(=O)N1[C@@H](C#N)[C@H](c2ccc(C#Cc3cccc(F)c3)cc2)[C@@H]1CO | -161% |
| O=C(CN1CCOCC1)N[C@@H]1CC[C@@H](CCn2cc(C3CC3)nn2)O[C@H]1CO | -8.58% |
| CCc1nc(N2[C@H](CO)[C@H](c3ccccc3-c3ccc(F)cc3)[C@@H]2C#N)sc1C | -17.7% |
| N#Cc1cccc(-c2ccc3c(c2)[C@H]2[C@H](CCN2S(=O)(=O)c2ccc(F)cc2)[C@H](CO)N3)c1 | 20.1% |
| N#Cc1cccc(-c2ccc3c(c2)[C@@H]2[C@@H](CCN2S(=O)(=O)c2ccc(F)cc2)[C@H](CO)N3)c1 | 63% (active) |
| COc1ccc2c3c(n(C)c2c1)[C@@H](CO)N(S(C)(=O)=O)CC31CCN(Cc2nccs2)CC1 | 14% |
| Cc1ccc(S(=O)(=O)Nc2ccc3c(c2)C(=O)N([C@H](C)CO)C[C@H](C)[C@@H](CN(C)S(=O)(=O)c2cccs2)OCCCC[C@H](C)O3)cc1 | -31% |
| CO[C@H]1CC[C@@H]2CCOc3ccc(C#N)cc3C(=O)N(C)C[C@@H](c3ccccc3)CC(=O)N(C)C[C@@H]1O2 | -39.9% |
| Cc1ccc(S(=O)(=O)N2CC[C@H]3[C@H](CO)Nc4ccc(-c5cccc(C(=O)N(C)C)c5)cc4[C@H]32)cc1 | 56.9% (active) |
| C[C@H]1CN([C@@H](C)CO)C(=O)c2cc(NC(=O)C3CC3)ccc2O[C@@H]1CN(C)S(=O)(=O)c1ccccc1 | -17.4% |
| COc1ccccc1NC(=O)N1CCCCN2[C@H](CO)[C@@H](c3ccc(-c4cccc(C#N)c4)cc3)[C@H]2C1 | -21.9% |
| C[C@@H]1CN([C@@H](C)CO)C(=O)c2cc(NC(=O)Nc3ccccc3)ccc2O[C@@H](C)CCCCO[C@@H]1CN(C)C(=O)Nc1ccccc1 | 62.7% (active) |
| C[C@@H]1CN([C@@H](C)CO)C(=O)c2c(c3ccccc3n2C)-c2ccccc2CO[C@@H]1CN(C)Cc1cccc(C(F)(F)F)c1 | -39% |
| Cc1ccc(S(=O)(=O)N2C[C@@H](O)COC[C@H]3O[C@@H](CC(=O)NCc4ccc5c(c4)OCO5)CC[C@@H]32)cc1 | 25.4% |
| CC(C)(C)[S@@](=O)N1Cc2cc(C(=O)NCCc3ccncc3)nc(-c3cccc(-c4cccc(C#N)c4)c3)c2[C@H]1CCO | 67.3% (active) |
| C[C@H]1CC=CC[C@H](c2cccc(Cl)c2)NC(=O)[C@H](Cc2ccccc2)N(C)C(=O)c2ccccc2O1 (mixture of isomers) | -228% |
| Cc1ccc(S(=O)(=O)Nc2ccc3c(c2)CC(=O)N([C@H](C)CO)C[C@@H](C)[C@@H](CN(C)S(=O)(=O)c2ccccc2)O3)cc1 | 57.6% (active) |

— PubChem BioAssay AID743449 (Broad Institute, 2014)
